Assay results from PubChem BioAssay (Tox21).
A number with no mark means an inactive call. Inconclusive results are not listed. A call without a number means that no potency is given here. Calls of active or inactive are those of the source. Unless noted, calls follow the shape of the dose curve; as a rule, active = well fitted curve in the direction sought with a large enough effect in the repeat runs; inconclusive = weak or mixed curves; inactive = no such curve, though single readings can be large; an effect the other way counts as inactive or inconclusive.

What was measured:
[1] = qHTS RealTime-Glo MT Cell Viability Assay in HEK293 cells - 0 hour (AID 1224880); also: top concentration of the series differs between compounds; nearly all actives have a fitted effect of over 45% in size
Outline: (§1)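 Kinetic, non-lysing viability readout. Seed HEK293 (600/well) with reagent, incubate 5 h at 37 C/5% CO2, pin 23 nL compound in DMSO, incubate at 37 C, read luminescence at 0, 8, 16, 24, 32, 40 h.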

[2] = A CellTox Green Cytotoxicity Assay to monitor cytotoxicity in HEK293 cells - 32 hour (AID 1224881); also: nearly all actives have a fitted effect of over 40% in size; also: potency is read from the fitted curve at half-maximal effect
Outline: (§2)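 Real-time, in one plate: 600 HEK293 cells/well with dead-cell DNA dye, pinned compound after 5 h, 37 C incubation over 40 h; viable cells give no appreciable fluorescence.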

[3] = A CellTox Green Cytotoxicity Assay to monitor cytotoxicity in HepG2 cells - 32 hour (AID 1224883); also: nearly all actives have a fitted effect of over 50% in size; also: potency is read from the fitted curve at half-maximal effect
Outline: (§3)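 Cytotoxicity was tracked as dead-cell DNA fluorescence in HepG2 cells treated with test compounds at 37 C; each time-point value comes from one kinetic series spanning 0, 8, 16, 24, 32 and 40 h.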

[4] = A CellTox Green Cytotoxicity Assay to monitor cytotoxicity in HEK293 cells - 8 hour (AID 1224884); also: nearly all actives have a fitted effect of over 35% in size; also: potency is read from the fitted curve at half-maximal effect
Outline: as §2

[5] = qHTS RealTime-Glo MT Cell Viability Assay in HepG2 cells - 16 hour (AID 1224885); also: nearly all actives have a fitted effect of over 50% in size
Outline: (§4)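 HepG2 cells were seeded at 600 cells/well together with NanoLuc luciferase and a cell-permeant prosubstrate, preincubated 5 h at 37 C/5% CO2, then pin-dosed with compounds in DMSO. Nonlytic luminescence from viable cells was read at each time point.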

[6] = qHTS RealTime-Glo MT Cell Viability Assay in HEK293 cells - 24 hour (AID 1224886); also: top concentration of the series differs between compounds; nearly all actives have a fitted effect of over 50% in size
Outline: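 HEK293 cells were seeded at 600 cells/well together with NanoLuc luciferase and cell-permeant prosubstrate, preincubated 5 h at 37 C/5% CO2, then given compound in DMSO by pintool. Luminescence from viable-cell prosubstrate reduction was read repeatedly over 40 h.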

[7] = A CellTox Green Cytotoxicity Assay to monitor cytotoxicity in HEK293 cells - 16 hour (AID 1224888); also: nearly all actives have a fitted effect of over 35% in size; also: potency is read from the fitted curve at half-maximal effect
Outline: as §2

[8] = qHTS RealTime-Glo MT Cell Viability Assay in HepG2 cells - 0 hour (AID 1224889); also: nearly all actives have a fitted effect of over 50% in size
Outline: as §4

[9] = A CellTox Green Cytotoxicity Assay to monitor cytotoxicity in HepG2 cells - 8 hour (AID 1224890); also: nearly all actives have a fitted effect of over 45% in size; also: potency is read from the fitted curve at half-maximal effect
Outline: as §3

[10] = qHTS assay to identify small molecule antagonists of the estrogen receptor alpha (ER-alpha) signaling pathway using the BG1 cell line in the presence of 0.1 nM 17-beta-estradiol - cell viability counter screen (AID 1259241); also: nearly all actives have a fitted effect of over 40% in size
Outline: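 Estradiol-stimulated (0.1 nM) VM7Luc4E2 cells exposed to compounds 22 hr; viability measured by fluorescence of cleaved CellTiter-Fluor substrate after 30 min.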

[11] = qHTS assay to identify small molecule antagonists of the androgen receptor (AR) signaling pathway using the MDA cell line in the presence of 0.5 nM R1881 - cell viability counter screen (AID 1259242); also: nearly all actives have a fitted effect of over 45% in size
Outline: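 Cells seeded at 3,000/well and allowed 5 hr at 37C, 0% CO2 before compound transfer and R1881 (0.5 nM final) addition; 16 hr later, live-cell protease fluorescence indicated cytotoxicity.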

[12] = target: Estrogen receptor (Homo sapiens) (UniProt P03372); experiment: qHTS assay to identify small molecule antagonists of the estrogen receptor alpha (ER-alpha) signaling pathway using the BG1 cell line in the presence of 0.1 nM 17-beta-estradiol (AID 1259244); also: nearly all actives have a fitted effect of over 50% in size
Outline: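 Luciferase signal from VM7Luc4E2 ERE-reporter cells, co-dosed with test compound and 0.1 nM final 17beta-estradiol for 22 h, read with ONE-Glo.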

[13] = qHTS assay to identify small molecule HDAC inhibitors (AID 1259364);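 also: wild-type HCT-116 cells with endogenous class I/II HDAC activity; top concentration of the series differs between compounds; nearly all actives have a fitted effect of over 45% in size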
Outline: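 HCT-116 wt cells, 1,500/well, overnight attach. Compounds (DMSO) 2 h, 37 °C. HDAC-Glo I/II, 30 min RT. Luminescence.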

[14] = qHTS assay to identify small molecule HDAC inhibitors - cell viability counter screen (AID 1259365)
Outline: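 After overnight seeding at 1,500 cells per well, wild-type HCT-116 cultures took up compounds in DMSO for 2hr at 37 C. Viable cell content came from luminescence with CellTiter-Glo.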

[15] = qHTS assay to identify small molecule agonists of the sonic hedgehog signaling (Shh) pathway - cell viability counter screen (AID 1259366); also: nearly all actives have a fitted effect of over 50% in size
Outline: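 Same-well cytotoxicity read. Gli1-Luc reporter 3T3 cells; compounds 24hr, 37C/5% CO2; CellTiter-Fluor fluorescence.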

[16] = A CellTox Green Cytotoxicity Assay to monitor cytotoxicity in HepG2 cells - 0 hour (AID 1224882); also: nearly all actives have a fitted effect of over 35% in size
Outline: as §3

[17] = qHTS RealTime-Glo MT Cell Viability Assay in HEK293 cells - 8 hour (AID 1224887); also: nearly all actives have a fitted effect of over 50% in size; also: potency is read from the fitted curve at half-maximal effect
Outline: as §1

[18] = target: Androgen receptor (Homo sapiens) (UniProt P10275); experiment: qHTS assay to identify small molecule antagonists of the androgen receptor (AR) signaling pathway using the MDA cell line in the presence of 0.5 nM R1881 (AID 1259243); also: nearly all actives have a fitted effect of over 50% in size
Outline: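 Luminescence from an AR/GR-responsive MMTV-luciferase construct in MDA-kb2 breast carcinoma cells, read 30 min after ONE-Glo, following 16 hr co-treatment with compounds and 0.5 nM R1881.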

[19] = qHTS assay to identify small molecule antagonists of the sonic hedgehog signaling (Shh) pathway - cell viability counter screen (AID 1259367); also: nearly all actives have a fitted effect of over 55% in size; also: potency is read from the fitted curve at half-maximal effect
Outline: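 Tox21 library chemicals were tested on a Gli1-Luc NIH/3T3 clone (2,000 cells/well) stimulated by conditioned medium; viability was quantified as fluorescence from CellTiter-Fluor reagent added at 23 hr.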

[20] = qHTS assay to identify small molecule phospholipidosis (PLD) inducers (AID 1259344; active = well fitted curve in the direction sought with a large enough effect; an effect the other way counts as inactive or inconclusive)
Outline: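 Image-based: LipidTOX Red pit count/intensity per well and per cell; HepG2, 24 h compound at 37 C, PFA fixation, Hoechst counterstain.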

Chain of Androgen receptor (Homo sapiens) (P10275 whole entry, looked up): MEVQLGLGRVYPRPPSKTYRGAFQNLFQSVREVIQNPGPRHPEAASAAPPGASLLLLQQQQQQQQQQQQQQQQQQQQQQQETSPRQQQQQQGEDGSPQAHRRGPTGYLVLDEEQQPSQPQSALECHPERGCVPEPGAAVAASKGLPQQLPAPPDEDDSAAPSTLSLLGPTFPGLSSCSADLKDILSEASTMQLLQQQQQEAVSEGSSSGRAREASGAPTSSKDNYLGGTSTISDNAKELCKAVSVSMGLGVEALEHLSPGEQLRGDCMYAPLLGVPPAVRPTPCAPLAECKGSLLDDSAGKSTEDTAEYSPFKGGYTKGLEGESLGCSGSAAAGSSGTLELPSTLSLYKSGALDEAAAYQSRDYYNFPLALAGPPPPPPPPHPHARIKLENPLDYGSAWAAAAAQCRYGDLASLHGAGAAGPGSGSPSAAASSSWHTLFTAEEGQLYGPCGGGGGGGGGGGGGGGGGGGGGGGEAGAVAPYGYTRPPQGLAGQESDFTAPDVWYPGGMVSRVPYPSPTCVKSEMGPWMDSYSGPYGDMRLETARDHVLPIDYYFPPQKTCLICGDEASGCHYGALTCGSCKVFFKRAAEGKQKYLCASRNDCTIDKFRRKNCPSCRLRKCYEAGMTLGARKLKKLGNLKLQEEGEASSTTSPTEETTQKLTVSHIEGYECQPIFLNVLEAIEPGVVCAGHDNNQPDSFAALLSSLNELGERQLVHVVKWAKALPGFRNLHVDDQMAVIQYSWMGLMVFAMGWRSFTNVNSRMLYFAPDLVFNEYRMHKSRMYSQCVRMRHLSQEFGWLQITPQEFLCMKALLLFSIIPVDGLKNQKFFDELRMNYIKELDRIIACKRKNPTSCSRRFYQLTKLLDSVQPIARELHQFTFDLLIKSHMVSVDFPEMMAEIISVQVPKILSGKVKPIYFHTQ
Chain of Estrogen receptor (Homo sapiens) (P03372 whole entry, looked up): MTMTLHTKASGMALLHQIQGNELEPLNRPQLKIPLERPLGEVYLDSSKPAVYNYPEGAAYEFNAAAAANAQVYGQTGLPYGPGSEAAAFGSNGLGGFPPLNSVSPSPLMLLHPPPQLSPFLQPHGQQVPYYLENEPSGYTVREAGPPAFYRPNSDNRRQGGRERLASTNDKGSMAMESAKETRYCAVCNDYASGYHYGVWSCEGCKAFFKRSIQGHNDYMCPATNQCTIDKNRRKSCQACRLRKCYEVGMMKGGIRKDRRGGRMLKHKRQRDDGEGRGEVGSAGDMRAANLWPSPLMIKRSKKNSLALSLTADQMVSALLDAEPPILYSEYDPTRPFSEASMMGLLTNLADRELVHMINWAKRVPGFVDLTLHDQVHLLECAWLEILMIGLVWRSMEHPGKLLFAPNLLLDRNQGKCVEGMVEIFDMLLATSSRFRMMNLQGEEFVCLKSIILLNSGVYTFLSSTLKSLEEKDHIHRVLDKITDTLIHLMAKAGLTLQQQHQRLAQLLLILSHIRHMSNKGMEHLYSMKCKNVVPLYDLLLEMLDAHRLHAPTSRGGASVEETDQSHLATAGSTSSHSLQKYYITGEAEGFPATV

Structure (SMILES) | outcome [1] | Potency [2] | Potency [3] | Potency [4] | Potency [5] | Potency [6] | Potency [7] | outcome [8] | Potency [9] | outcome [10] | Potency [11] | Potency [12] | Potency [13] | outcome [14] | Potency [15] | outcome [16] | Potency [17] | Potency [18] | Potency [19] | Potency [20]
COc1ccccc1OC | inactive | inactive | inactive | inactive | inactive | inactive | inactive | inactive | inactive | inactive | inactive | inactive | inactive | inactive | inactive |  |  |  |  | 
CC(C)N(Cc1ccccc1)C(=O)C(C)(C)C | inactive | inactive |  | inactive | inactive |  | inactive | inactive | inactive | inactive | inactive |  | inactive | inactive | inactive | inactive | inactive | inactive | inactive | 
CC(Cc1ccccc1)NCCn1cnc2c1c(=O)n(C)c(=O)n2C (centres undefined) | inactive | inactive | inactive |  | inactive |  | inactive | inactive | inactive | inactive | inactive | inactive | inactive | inactive |  | inactive | 24.2 µM (active) |  |  | inactive
N#CC(Br)(Br)C(N)=O | inactive | inactive |  | inactive | inactive | inactive | inactive | inactive | inactive | inactive | inactive |  | inactive | inactive | inactive | inactive | inactive |  | 54.5 µM (active) | 
CCN[C@@H](C)Cc1ccccc1 | inactive | inactive | inactive |  | inactive | inactive |  | inactive | inactive | inactive | inactive |  | inactive | inactive | inactive | inactive | inactive | inactive |  | inactive
CCC(CC)(CNC(=O)CCCO)c1cccc(OC)c1 | inactive | inactive | inactive |  | inactive | inactive |  | inactive | inactive | inactive | inactive |  | inactive | inactive | inactive | inactive | inactive | inactive | inactive | 
Cc1cccc2sc3nncn3c12 | inactive | inactive |  | inactive |  | inactive | inactive | inactive | inactive | inactive | inactive | inactive | inactive | inactive | inactive | inactive |  |  | inactive | 
CCCN1CCC[C@@H]2Cc3nc(N)ncc3C[C@H]21 | inactive | 16.9 µM (active) | 21.3 µM (active) | 19 µM (active) | inactive | inactive | 19 µM (active) | inactive | 23.9 µM (active) | inactive | inactive | inactive | inactive | inactive | inactive |  | inactive |  | inactive | inactive
O=[N+]([O-])CCO | inactive | inactive |  | inactive | inactive | inactive | inactive | inactive | inactive | inactive | inactive | inactive | inactive | inactive | inactive | inactive | inactive |  | inactive | 
O=C(O)C(Cl)Br (centres undefined) | inactive | inactive | inactive |  |  |  | inactive | inactive | inactive | inactive | inactive |  | inactive | inactive | inactive | inactive | inactive |  | inactive | 
Clc1ccc(C(Cl)(Cl)Cl)cn1 | inactive | 34.7 µM (active) | inactive |  | inactive | inactive |  | inactive | inactive | inactive | inactive | inactive | inactive | inactive | inactive | inactive | inactive | inactive | inactive | 
OP(O)c1ccccc1 | inactive | inactive | inactive |  | inactive | inactive |  | inactive | inactive | inactive | inactive | inactive | inactive | inactive | inactive | inactive | inactive | inactive | inactive | 
CCOP(=O)(CN(CCO)CCO)OCC | inactive | inactive | inactive | inactive | inactive | inactive | inactive | inactive | inactive | inactive | inactive | inactive | inactive | inactive | inactive |  | inactive |  | inactive | 
CC#Cc1cc(C)nc(Nc2ccccc2)n1 | inactive | inactive | inactive |  | inactive |  | inactive | inactive | inactive | inactive | inactive | inactive |  | inactive | inactive | inactive |  |  |  | 
N#CN | inactive | inactive | inactive |  |  | inactive | inactive | inactive | inactive | inactive | inactive | inactive | inactive | inactive | inactive | inactive | inactive |  |  | inactive
NNC(N)=O | inactive | inactive | inactive |  | inactive |  | inactive | inactive | inactive | inactive | inactive | inactive | inactive | inactive | inactive | inactive | inactive |  | inactive | 
